Results filed as inconclusive are left out. Calls of active or inactive are those of the source. The call rests on the fitted dose curve; in most records, active means well fitted inhibition curve with a large enough effect; inconclusive means small, poorly fitted or top-dose-only effect; inactive means no such curve, though single readings can be large or run the other way.
Potency means the concentration at half of the fitted maximal effect.

This assay can be described thus: InCell qHTS Assay for Inhibitors of the mTORC1 Signaling Pathway in MEF (Tsc2-/-, p53-/-) Cells: Hit Validation.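 Further: phospho-S6 Ser235/236 signal normalized to propidium iodide cell count per well; nearly all actives have a fitted effect of over 75% in size.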 The note with it: phospho-rpS6 immunofluorescence, 24 h; activity change, negative = inhibition: at 38.3 µM (top of the series). On the technique in general: Quantitative high-throughput screening tests each substance at several concentrations.
Turning to `Cc1ccc(Nc2nnc(-c3ccc(C)c(S(=O)(=O)N4CCOCC4)c3)c3ccccc23)c(C)c1`, the activity change, negative = inhibition was -100%.

Regarding `COc1cc(NC(=O)CSc2ccc(-c3ccccn3)nn2)cc(OC)c1`, the activity change, negative = inhibition was -100%.

Take `O=S(=O)(c1ccccc1)n1nc(-c2ccc(Cl)cc2)nc1NCc1ccccc1`: the activity change, negative = inhibition is -5.06%.

With `COc1ccc2nc(NC(=O)c3nc(S(=O)(=O)Cc4ccccc4)ncc3Cl)sc2c1`, the Potency is 1.65 µM (active).

`CCCSc1oc(-c2ccco2)nc1S(=O)(=O)c1ccc(Br)cc1`: the activity change, negative = inhibition was -100%.

Regarding `COc1cc(CNc2ccc3c(c2)ncn3C(C)C)cc(OC)c1OC`, the activity change, negative = inhibition was -100%.

Turning to `CCCS(=O)(=O)c1c(S(=O)(=O)CCC)c2cc(C(C)(C)C)ccn2c1C(=O)c1ccc(OC)c(OC)c1`, the activity change, negative = inhibition was -100%.

On to `COc1cccc(C(=O)Nc2ccc(-c3cc(C(F)(F)F)nn3-c3ccccc3)cc2)c1`, for which the activity change, negative = inhibition is -100%.

`COc1ccc(OCC(O)Cn2c(=N)n(CCN3CCCCC3)c3ccccc32)cc1` (configuration not stated): the activity change, negative = inhibition was -100%.

With `CCCCS(=O)(=O)c1oc(-c2cccs2)nc1S(=O)(=O)c1ccc(F)cc1`, the Potency was 3.29 µM (active).

Take `Cc1ccc(C)c(CN2C(=O)C(=O)c3ccccc32)c1`: the activity change, negative = inhibition was -100%.

Take `Cc1cccc(NC(=O)c2c(NC(=O)C(F)(F)F)sc3c2CCCCC3)c1`: the activity change, negative = inhibition is -100%.

Take `Cc1cccc(OCC(=O)Nc2ccc3c(c2)N(C)C(=O)c2ccccc2S3)c1`: the activity change, negative = inhibition is -100%.

Consider `CCOC(=O)c1ccc(-c2ccc(/C=C(\C#N)c3nc4ccc(C)cc4[nH]3)o2)cc1`, for which the activity change, negative = inhibition is -100%.

As for `CCCS(=O)(=O)c1ncc(Cl)c(C(=O)N2CCN(c3ccc(OC)cc3)CC2)n1`, the Potency is 1.85 µM (active).

For `Cc1cccc(CSCCNC(=O)CN(c2ccccc2)S(=O)(=O)N(C)C)c1`, the activity change, negative = inhibition is -100%.

Turning to `CSc1ccc(CCNC(=O)C(C)n2nc(C)c3sc4ccccc4c3c2=O)cc1` (configuration not stated), the activity change, negative = inhibition is -100%.

On to `CCc1nn(CC(=O)NCc2ccccc2)c(=O)c2cccn12`, for which the activity change, negative = inhibition was -100%.

Regarding `CCOc1ccc(CCNCc2c(C(=O)O)n(Cc3ccc(C)cc3)c3cc(OC)ccc23)cc1`, the activity change, negative = inhibition is -100%.

Take `Cc1cc(C)c(NC(=O)Cn2c(=O)n(Cc3ccc(C(=O)NCc4ccc5c(c4)OCO5)cc3)c(=O)c3ccccc32)c(C)c1`: the Potency is 3.29 µM (active).

Take `Cc1cccc(CS(=O)(=O)c2ncc(Cl)c(C(=O)NCc3ccccc3)n2)c1`: the Potency was 10.4 µM (active).

For `Cc1ccc(S(=O)(=O)c2nnn3c2nc(NC2CCCCC2)c2sccc23)cc1C`, the activity change, negative = inhibition was -100%.

With `CCN(CCCNC(=O)c1cc2c(=O)[nH]c3ccccc3c2s1)c1ccccc1`, the activity change, negative = inhibition was -100%.

Take `CCn1c(=O)sc2cc(NS(=O)(=O)c3ccc(F)c(C)c3)ccc21`: the activity change, negative = inhibition was -100%.

As for `Cc1ccc(CN2C(=O)c3ccccc3Sc3ccc(C(=O)NCCCN4CCOCC4)cc32)cc1`, the activity change, negative = inhibition is -100%.

On to `Cc1cccc(NC(=O)Cn2cc(C(=O)c3ccco3)c3ccccc32)c1C`, for which the activity change, negative = inhibition was -100%.

As to `Brc1ccc(Nc2c3c(nc4nncn24)CCC3)cc1`, the activity change, negative = inhibition is -100%.

In the case of `O=C(CS(=O)(=O)c1cccc2nsnc12)NCc1ccc(Cl)cc1`, the activity change, negative = inhibition is -100%.

`COc1cc(C(=O)n2nc(C)c(Sc3ccc(Cl)cc3)c2C)cc(OC)c1OC`: the activity change, negative = inhibition was -100%.

On to `O=C(CSc1cn(CC(=O)N2CCCC2)c2ccccc12)Nc1ccc(Cl)cc1`, for which the activity change, negative = inhibition is -100%.

Turning to `Cc1ccc(NC(=O)COc2ccc(-c3nn(C)c(=O)c4ccccc34)cc2)c(C)c1`, the activity change, negative = inhibition is -100%.

Take `CCCC1=Nc2cc(C(=O)NC3CCCC3)ccc2Sc2ccc(C)cc21`: the activity change, negative = inhibition is -100%.

`CC1=C(C(=O)Nc2ccc(C)cc2C)C(c2cc(Br)ccc2F)n2ncc(C(=O)Nc3ccc(C)cc3)c2N1` (configuration not stated): the Potency is 14.7 µM (active).

For `CCN(CC)CC(C)CNC(=O)c1cc(-c2ccc(Br)s2)nc2ccccc12` (configuration not stated), the activity change, negative = inhibition is -14.3%.

Consider `COc1ccc(OC)c(NC(=O)c2nc(S(=O)(=O)Cc3ccc(F)cc3)ncc2Cl)c1`, for which the Potency is 2.61 µM (active).

In the case of `Cc1ccc(NC(=O)c2nc(S(=O)(=O)Cc3cccc(C)c3)ncc2Cl)cc1`, the Potency is 14.7 µM (active).

For the compound `CCOc1c(Br)cc(C2CC(=O)Nc3cc4c(cc32)OCO4)cc1OC` (configuration not stated), the activity change, negative = inhibition was -100%.

The values are drawn from PubChem BioAssay AID651791 (National Center for Advancing Translational Sciences (NCATS), 2012).
